Screening results from PubChem.
IL1B secr inh – blocks inflammasome-driven IL-1 beta release | THP-1 LPS/ATP IL-1B secretion, AlphaLISA, 16 h; hits give low values | activity change, % at 57.5 µM | 4.7% of 360,000 active | AID 743279; in the data active means activity change below about -50%; inconclusive means mostly about -30% to -49%; further: on the % scale 0 is the no-effect control and ±100 the full control effect
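THP-1 cells pretreated 1 hr with compounds (up to 57.5 uM final), then stimulated with LPS (250 ng/mL final) plus ATP (1.25 mM final); secreted IL-1B measured by AlphaLISA after 16 hr, decreased signal indicating inhibition.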
HepG2 tox – kills HepG2 cells in TGF-b inhibitor counter-screen; Potency, µM (titrated, usually from 46.1 µM), without a hit: at the highest dose activity change, negative = cytotoxicity, usual class: cytotoxic; HepG2 CAGA-GFP viability, ATP luminescence, 18 h; 0.76% of 410,000 active; further: potency means the concentration at half of the fitted maximal effect
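CellTiter-Glo luminescence gave cytotoxicity after 18 hours at 37 degrees C. The cells were HepG2 CAGA-GFP in 1% FBS DMEM, stimulated with 500 pg/mL TGF-beta after compound addition. %Activity was normalised to no-cell wells (complete cell-killing) and DMSO (no toxicity), and curves were fitted and classified.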
DT40 TDP1 CPT – growth inhibition of DT40 Tdp1-/-;hTDP1 cells with camptothecin (screen for TDP1 inhibitors) | chicken DT40 Tdp1-/-;hTDP1 cells + 20 nM CPT, ATP luminescence, 48 h | Potency, µM (series often up to 46.2 µM), inactives show at the highest dose activity change, negative = growth inhibition, most hits filed as inhibitors | AID 686979 | 12% of 420,000 active; further: potency means the concentration at half of the fitted maximal effect; on the % scale 0 is the no-effect control and ±100 the full control effect; nearly all actives have a fitted effect of over 55% in size
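Chicken DT40 Tdp1-/- cells complemented with human TDP1, 400 cells/well, exposed to compounds plus 20 nM camptothecin for at least 48 h at 37 C; viability read as ATP content by CellTiter-Glo luminescence.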
TGFb SMAD3 inh – blocks TGF-b signaling. HepG2 CAGA-GFP TGF-b/SMAD3 reporter, GFP fluorescence, 18 h; TGF-beta stimulated, 500 pg/mL final. AID 588855. Potency, µM (highest dose often 46.1 µM), without a hit: at the top dose activity, negative = inhibition, hits mostly inhibitors. 1.2% of 410,000 active; further: potency means the concentration at half of the fitted maximal effect; on the % scale 0 is the no-effect control and ±100 the full control effect; nearly all actives have a fitted effect of over 65% in size
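TGF-beta reporter screen: HEPG2 CAGA-GFP, 1% FBS, 500 pg/mL TGF-beta final, 18 h; per-cell GFP summed per well; curves fitted and categorized by class.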
DT40 TDP1 no CPT – qHTS for Inhibitors of human tyrosyl-DNA phosphodiesterase 1 (TDP1): qHTS in cells in absence of CPT; DT40 Tdp1-/- hTDP1 cells, no CPT, ATP luminescence, 48 h; Potency, µM (top dose mostly 46.2 µM), without a hit: at the top dose activity change, negative = growth inhibition, usual class: inhibitors; 15% of 420,000 active; further: potency means the concentration at half of the fitted maximal effect; on the % scale 0 is the no-effect control and ±100 the full control effect; nearly all actives have a fitted effect of over 55% in size
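Readout: luminescence from CellTiter-Glo after 30 min in the dark at RT. Cells: DT40 Tdp1-/- with stable hTDP1, 400/well. Exposure: compounds alone, ≥48 hr, 37 °C.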
ASM inhibitor – human S-ASM enzyme inhibition | P17405 | placental ASM, HMU-PC fluorogenic substrate, 60 min | Potency, µM (top dose mostly 57.5 µM), without a hit: at the highest dose activity change, negative = inhibition, usual class: inhibitors | 0.006% of 340,000 active; further: potency means the concentration at half of the fitted maximal effect
Target sequence (P17405 47-631 limits assumed): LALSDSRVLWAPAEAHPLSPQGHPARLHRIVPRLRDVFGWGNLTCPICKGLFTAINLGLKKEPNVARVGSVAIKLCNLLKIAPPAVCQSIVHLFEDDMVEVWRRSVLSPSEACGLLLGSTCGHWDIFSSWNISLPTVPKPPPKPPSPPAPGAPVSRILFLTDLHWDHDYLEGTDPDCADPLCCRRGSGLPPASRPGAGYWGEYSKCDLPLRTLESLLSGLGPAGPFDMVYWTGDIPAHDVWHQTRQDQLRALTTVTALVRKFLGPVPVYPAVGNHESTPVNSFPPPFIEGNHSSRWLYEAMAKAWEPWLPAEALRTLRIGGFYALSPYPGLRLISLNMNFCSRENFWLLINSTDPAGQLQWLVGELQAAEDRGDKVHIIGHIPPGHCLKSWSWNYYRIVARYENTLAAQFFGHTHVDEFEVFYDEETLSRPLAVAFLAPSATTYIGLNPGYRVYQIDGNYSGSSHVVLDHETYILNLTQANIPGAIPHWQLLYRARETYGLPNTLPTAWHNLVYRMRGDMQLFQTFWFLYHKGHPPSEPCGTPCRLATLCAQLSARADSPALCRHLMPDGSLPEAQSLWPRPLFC
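Human placenta-derived ASM enzyme was preincubated with compound for 10 minutes at room temperature, then given fluorogenic substrate HMU-PC0 (9 uM final) for 60 minutes at 37 °C; a pH 10 stop preceded fluorescence reading at Ex 386/Em 447 nm.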
An asterisk follows results filed as active; ? = inconclusive; / = no result shown; [ ] = dose if it differs, or a comment. Compounds with a hit are over-represented: about 19% of the library has one in this group of screens. Unless noted, the call rests on the fitted dose curve; in most records, active means well fitted curve in the direction sought with a large enough effect; inconclusive means small, poorly fitted or top-dose-only effect, or another doubt; inactive means no such curve, though single readings can be large; an effect the other way counts as inactive or inconclusive.

SMILES | IL1B secr inh | HepG2 tox | DT40 TDP1 CPT | TGFb SMAD3 inh | DT40 TDP1 no CPT | ASM inhibitor
C=CCN(CC=C)Cc1cc(=O)oc2cc(C)ccc12 | 6.6 | -32.6% | -22.5% | -22.8% | ? | /
O=S(=O)(c1ccc2ccccc2c1)N1CCN=C1SCc1cccnc1 | -25.7 | -19.8% | 23.1µM* | -17.0% | ? | -0.2%
CCCCn1c(N)c(N(CCOC)C(=O)COC(=O)COc2cc(C)c(Cl)cc2C(C)C)c(=O)[nH]c1=O | -97.7* | -62.5% | 12.1% | ? | -14.1% | 1.3%
CN(C)CCCN(C(=O)/C=C/c1cccs1)c1nc2ccc(F)cc2s1 | -104.2* | 15.8µM* | 2.59µM* | 17.0% | 4.61µM* | -4.5%
COC(=O)C1=CO[C@@H](O[C@H]2OC(CO)C(O)C(O)C2O)C2C1CC(O)C2C (stereo not given in full) | / | / | -2.8% | / | -0.7% | /
O=c1c2ccccc2nc2n1CC/C2=C/N1CCN(c2cccc(C(F)(F)F)c2)CC1 | 18.7 | -14.3% | 18.4µM* | 25.0% | ? | -23.6%
COc1cccc(C2C=C(c3ccc(OC)cc3OC)Nc3nnnn32)c1 (stereo not given) | -5.2 | -10.0% | ? | -5.6% | 16.4µM* | 92.0%
O=S(=O)(c1ccc2nc(N3CCN(c4ccccc4F)CC3)ccc2c1)N1CCCCC1 | 4.8 | -47.2% | -27.8% | -16.0% | ? | 45.9%
Cc1cccc(NC(=O)CCCn2c(C)c3cnn(-c4ccccc4)c(=O)c3c2C)c1C | / | -14.1% | 20.6µM* | ? | ? | /
Cc1cc(Cl)ccc1NC(=O)CS(=O)(=O)c1cccc2nsnc12 | / | -22.4% | ? | -2.6% | ? | /
CNC(=O)C1CCC(Cn2c(=O)c3sccc3n(CC(=O)Nc3ccc(C)c(F)c3)c2=O)CC1 (stereo not given) | / | -20.9% | ? | -27.7% | ? | /
Cc1ccc(C)c2c1cc(C)c1nnc(SCc3ccccn3)n12 | 0.0 | 3.1% | 1.8% | -7.9% | 11.4% | 0.7%
COc1ccc(NS(=O)(=O)c2ccc(N3CCOCC3)c(NC(=O)c3cccc(F)c3)c2)cc1 | -28.8 | 3.2% | 9.2µM* | -6.6% | 8.2µM* | -1.7%
Cc1noc(C)c1-c1ccc(C(=O)NCc2ccc(Cl)cc2)c2occc12 | ? | -42.7% | ? | -4.2% | ? | /
Cc1ccc(CNC(=O)CSc2nc3c(sc4ccccc43)c(=O)n2CCCN2CCCC2)cc1 | -90.2* | -11.8% | 23.1µM* | 0.0% | ? | 26.5%
O=C(Nc1ccccc1N1CCOCC1)c1cccc2c(Br)cccc12 | -2.8 | -6.0% | ? | ? | 18.4µM* | -4.3%
CCOc1ccc(N2CC(NC(=O)c3ccco3)CC2=O)cc1 (stereo not given) | / | -2.0% | 2.7% | 18.4% | 7.1% | /
Cc1occc1C(=O)Nc1cccc(Cl)c1Cl | 0.0 | -7.9% | -1.3% | 1.3% | -0.2% | -0.7%
CCC(CC)c1nn2c(=O)cc(COc3ccc(NC(=O)c4cccc(Cl)c4)cc3)nc2s1 | / | 0.6% | -1.4% | 11.5% | -14.9% | /
OC(Cc1ccccc1)c1ncc(-c2ccc3ccccc3c2)[nH]1 (stereo not given) | 21.2 | -43.4% | ? | -28.5% | 23.1µM* | /
O=C(NC(=S)Nc1ccc(N2CCCCC2)cc1)c1cccs1 | ? | -21.9% | 20.6µM* | ? | ? | -10.8%
Cc1c(Cl)cccc1NC(=O)CNCc1ccccc1F | -1.7 | -6.6% | -14.5% | -0.6% | 13.4% | 0.3%
COc1cc2c(cc1NC(=O)COc1cc(C)ccc1C)oc1ccccc12 | / | 1.6% | -13.9% | -14.4% | -7.2% | /
CCOC(=O)Cc1cc(=O)[nH]n(-c2ccccc2)c1=O | -7.0 | 3.7% | 3.1% | 10.3% | 6.9% | 5.5%
CS(=O)(=O)N1CCN(c2ccc(NC(=S)NC(=O)c3cccs3)cc2)CC1 | -6.3 | -3.5% | -9.3% | 3.0% | 14.1% | 0.9%
SMILES | IL1B secr inh | HepG2 tox | DT40 TDP1 CPT | TGFb SMAD3 inh | DT40 TDP1 no CPT | ASM inhibitor
O=C(Nc1cccc(NC(=O)c2ccc(Cl)cc2Cl)c1)c1cccnc1 | -53.9* | -19.4% | ? | -3.7% | ? | -0.6%
Cc1cc(C)cc(-n2ccnc(NCc3ccc(F)cc3)c2=O)c1 | / | -3.1% | ? | -10.8% | ? | /
COc1ccc(NCC(=O)Nc2ccc(Br)cc2F)c(OC)c1 | ? | -24.5% | ? | -0.1% | 13µM* | 4.3%
CC(=O)[O][Al][O]C(C)=O | / | / | 0.4% | / | -4.6% | /
C=CCc1ccccc1OCCOc1ccc([N+](=O)[O-])cc1/C=N/NC(N)=O | 44.0 | 10.8% | ? | 1.0% | ? | -0.6%
COc1ccccc1C1CC(=O)NC(C)=C1C(=O)OC(C)C (stereo not given) | 15.5 | -5.2% | ? | -7.1% | 13µM* | -4.5%
Cc1oc(-c2cccc(NC(=O)C3CCCN(C)C3)c2)nc1CNC(=O)c1coc2c1C(=O)CCC2 (stereo not given) | / | / | 4.0%[9.04 µM] | / | 16.4µM* | /
CN1C(=O)[C@H]2[C@@H](c3ccc(C(F)(F)F)cc3)N[C@]3(CCCN(CC4CCCCC4)C3=O)[C@H]2C1=O | -13.8 | -31.0% | 20.6µM* | 0.6% | 10.3µM* | /
CCC(C)NCCOCCOc1ccc(C)cc1OC (stereo not given) | 18.2 | 3.3% | -1.3% | 9.0% | ? | 4.2%
COc1cc(C(C)=O)ccc1OCC(O)CN1CCN(c2cc(C)cc(C)c2)CC1 (stereo not given) | -15.1 | -22.4% | ? | -14.5% | 16.4µM* | -3.6%
CCOc1ccc(N=C2NN=C(c3cc(C)n(CC4CCCO4)c3C)CS2)cc1 (stereo not given) | 23.1 | -10.7% | ? | 5.6% | 23.1µM* | -1.7%
CC(O)(c1ccccc1)c1nc(-c2ccc(S(C)(=O)=O)cc2)cs1 (stereo not given) | 10.2 | -24.7% | -20.6% | -7.0% | ? | /
Cc1ccc(S(=O)(=O)Nc2ccc(O)c3cccnc23)cc1 | 74.4 | -160.9% | 2.91µM* | ? | 6.51µM* | -5.3%[11.5 µM]
Cc1ccc(C(=O)N2CCN(S(=O)(=O)c3ccc(Br)cc3)CC2)o1 | -0.4 | -8.8% | 0.0% | -3.6% | -29.5% | 1.3%
COc1ccc2c(c1)CCC2=O | / | -15.4% | 12.0% | 1.1% | 2.6% | /
OC(CCc1ccncc1)c1ccccc1 (stereo not given) | 17.6 | 10.1% | 6.5% | ? | 0.0% | 5.1%
CCOc1ccc(Oc2c(/C=N/NC(C)=O)c(C)nn2-c2ccccc2)cc1 | -9.0 | -25.8% | -17.7% | -1.7% | ? | -7.0%
CCc1nc2ccc(C(=O)Nc3ccc(C(N)=O)cc3)cn2c1N(C)CCC(C)C | -23.1 | -84.3% | 18.4µM* | ? | 23.1µM* | /
CCOC(=O)c1[nH]c(C)c(CCC(=O)N2CCN(c3cc(C)ccc3C)CC2)c1C | / | -30.5% | ? | ? | 23.1µM* | /
